# Screening results as filed in PubChem.
# CYP2C19 act: human CYP2C19 activators, primary screen, biochemical, luminescence. recombinant CYP2C19, luciferin-H EGE luminescence; hits give high values; 0 = fully inhibited enzyme, 1 = untreated enzyme. activation factor at 5 µM. Cytochrome P450 2C19 (Homo sapiens), P33261. AID 1025, 2008. 96,000 tested, under 10 active;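 active means activation factor of at least 2 at 5 µM in the primary screen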
# CYP2C9 inh: blockers of cytochrome P450 2C9 activity – biochemical, luminescence, ADME assay, primary screen | inhibition, % at 5 µM | hit rate 20% among 96,000 | CYP2C9 Supersomes, luciferin-H conversion | AID 777, 2007;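 active means blocking of liver enzyme CYP2C9 beyond about 50% at 5 µM, limit read from the data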
# Target sequence (P11712 whole entry, looked up): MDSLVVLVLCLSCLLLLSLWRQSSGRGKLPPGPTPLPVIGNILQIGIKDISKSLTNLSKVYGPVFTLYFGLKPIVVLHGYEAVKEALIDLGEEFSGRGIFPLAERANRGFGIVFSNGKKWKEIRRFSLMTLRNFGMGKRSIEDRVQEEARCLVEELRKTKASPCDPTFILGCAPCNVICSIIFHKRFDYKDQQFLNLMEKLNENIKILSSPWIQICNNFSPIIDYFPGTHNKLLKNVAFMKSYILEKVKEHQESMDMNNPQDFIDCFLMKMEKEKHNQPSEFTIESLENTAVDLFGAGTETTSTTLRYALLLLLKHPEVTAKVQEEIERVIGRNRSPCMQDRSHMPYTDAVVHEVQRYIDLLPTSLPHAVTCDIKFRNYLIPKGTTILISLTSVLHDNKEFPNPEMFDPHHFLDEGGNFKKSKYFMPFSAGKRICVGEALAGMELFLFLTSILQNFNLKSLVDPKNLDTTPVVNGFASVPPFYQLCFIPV
# MRP1 act: H69AR viability gain despite doxorubicin, primary screen, MRP-1 activator project, H69AR cells, CellTiter-Glo. AID 799, 2007. viability rescue. viability increase, % at 10 µM. hit rate 0.61% among 140,000;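 active means viability gain under doxorubicin at or above a set limit, the compound median plus 3 SD, cut at about 4.7% in these data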;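 further: MRP-1 overexpressing cells given doxorubicin 25 µM after compound pretreatment; 18-22 h compound pretreatment then 72 h with doxorubicin before readout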
# MRP resist rev: reversal of MRP1-mediated doxorubicin resistance, primary screen, H69AR cells, doxorubicin co-treatment; H69AR cells + 2 uM doxorubicin, CellTiter-Glo, 72 h; differential viability (reversal), % at 10 µM; hit rate 0.04% among 85,000; AID 602, 2007;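 active means viability drop by adding the cancer drug above about 55%, with treated viability meeting a 40% cutoff, limit read from the data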;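 further: larger differential means the compound sensitizes cells more to doxorubicin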
# CYP2C19 inh: blockers of cytochrome P450 2C19 activity – biochemical, luminescence, ADME assay, primary screen | P33261 | CYP2C19 Supersomes, luciferin-H EGE luminescence, 30 min | inhibition, % at 5 µM | hit rate 21% among 96,000 | AID 778, 2007;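 active means CYP2C19 inhibition above a set limit at 5 µM in the primary screen, cut at about 50% in these data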
# CYP2C9 activ: human CYP2C9 activators, primary screen, biochemical, luminescence; Cytochrome P450 2C9 (Homo sapiens), P11712; recombinant CYP2C9, luciferin-H conversion; hits give high values; factor 1 = untreated enzyme, 0 = blocked; activation factor at 5 µM; hit rate 1.4% among 96,000; AID 1024, 2008;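 active means activation factor of 2 or more for CYP2C9 at a 5 µM dose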
# Numbers stand for hits; 0 = inactive; - = no result given. Sampled rows, rich in hits. Any-hit rate of the full collection: about 21%.
SMILES,CYP2C19 act,CYP2C9 inh,MRP1 act,MRP resist rev,CYP2C19 inh,CYP2C9 activ
CN(C)S(=O)(=O)N1CCN(C(=O)c2ccccc2Cl)CC1,0,0,0,0,76,0
COc1ccc(-n2c(Cc3cccn3C)nnc2SCC(=O)NCCc2ccccc2)cc1,0,73,0,-,0,0
COc1cccc(-n2c(SCC(=O)N3c4ccccc4CC3C)nnc2-c2ccco2)c1 (stereo unspecified),0,92,0,-,80,0
Cc1nn(-c2ccccc2)c(C)c1C(=O)OCC(=O)NC12CC3CC(CC(C3)C1)C2,0,0,0,0,67.5,0
CC1Cc2nc(SCC(=O)OCc3ccccc3)n(C)c(=O)c2S1 (stereo unspecified),0,77,0,0,87,0
CCOC(=O)c1c(C)[nH]c(C)c1C(=O)COC(=O)c1cccc(S(=O)(=O)NC)c1,0,0,0,0,99.6,0
CN(C(=O)CCN1C(=O)c2ccccc2C1=O)C1CCCCC1,0,0,0,0,98.3,0
CN(C(=O)c1ccc(S(=O)(=O)c2cccc(Cl)c2)c([N+](=O)[O-])c1)C1CCCCC1,-,-,0,-,-,-
CCOc1ccc(CCNC(=O)C2CCN(c3nn4c(=O)cc(C)nc4s3)CC2)cc1,0,65,0,0,0,0
Cc1ccc(NC(=S)N(Cc2ccco2)C2CCN(C(C)C)CC2)cc1,-,-,0,-,-,-
c1ccc(Cn2c(SCc3nc4ccccc4s3)nnc2-c2ccco2)cc1,0,83,0,-,88,0
O=C(C1CCCO1)N1CCc2ccccc21 (stereo unspecified),0,0,0,0,0,0
Cc1ccc(CN(Cc2cccnc2)C(=O)CN2C(=O)COc3ccccc32)o1,0,67,0,0,95,0
Cc1ccc(C(=O)CSc2nnc(-c3ccccc3N)n2C)cc1,0,0,0,0,0,0
CCCC(C)C(=O)Nc1nc(C)c(-c2csc(Nc3ccccc3OC)n2)s1 (stereo unspecified),0,74,0,-,0,0
O=C(NC1CCCC1)c1ccc2nc[nH]c2c1,0,0,0,0,0,0
CC(=O)n1c2ccccc2c2c(C#N)c(N3CCCCC3)sc21,-,-,-,0,-,-
Cc1nc2c3c(-c4ccccc4)nc(N4CCOCC4)nc3nn2c(C)c1CCC(=O)O,-,-,-,0,-,-
O=C(O)CSc1nc(SCc2ccccc2Cl)nc2c1CCCC2,0,0,0,-,0,0
Cc1nc(SCC(=O)NCc2ccccc2)c2oc3ccccc3c2n1,0,79,0,0,0,0
CC1(C)CC(=O)C(C(=S)Nc2ccccc2)=C(NCCN2CCOCC2)C1,0,0,0,-,0,0
CCOC(=O)CC(=O)CSc1nc(C)cc(-c2cccnc2)c1C#N,0,73,0,0,0,0
Cc1occc1C(=O)NCCc1ccc(Cl)cc1,0,0,0,0,57.2,0
O=C(NC(=S)Nc1cc(C(F)(F)F)ccc1N1CCOCC1)c1sc2ccccc2c1Cl,-,-,0,-,-,-
Cc1nc(NC(C)c2ccccc2)c2c3c(sc2n1)CCC3 (stereo unspecified),0,56,0,0,84,0
SMILES,CYP2C19 act,CYP2C9 inh,MRP1 act,MRP resist rev,CYP2C19 inh,CYP2C9 activ
CCN(CC)S(=O)(=O)c1cccc(C(=O)N[C@H](C(=O)OCC(=O)NC(=O)NC)C(C)C)c1,0,0,0,0,0,0
COc1ccc(Cl)cc1-c1nc(SCC(=O)NCCN2C(=O)CSC2=O)n[nH]1,-,-,0,-,-,-
CS(=O)(=O)N(Cc1ccc(C(=O)Nc2ccccc2Sc2ccccc2)cc1)c1ccccc1,0,0,0,-,0,0
O=C(COc1ccc(Cl)cc1)N1CCN(S(=O)(=O)c2ccccc2)CC1,0,0,5.1,0,55,0
COc1ccc(-n2c(SC3CCOC3=O)nc3ccccc32)cc1 (stereo unspecified),0,0,0,0,50.9,0
CC(Oc1ccc2ccc(=O)oc2c1)C(=O)c1ccccc1 (stereo unspecified),-,-,0,-,-,-
C(=N\Nc1ccc(-n2ccnc2)nn1)/c1ccccc1,0,93.4,0,-,98.2,0
CCOC(=O)n1c(=O)n(Cc2c(Cl)cccc2Cl)c2ccccc21,0,0,0,-,60.6,0
CCCC(=O)NC(Nc1ccccc1F)C(Cl)(Cl)Cl (stereo unspecified),0,56.7,0,-,53.1,0
O=C(NC1CCCCC1)C(c1ccccc1)N1CCCC1 (stereo unspecified),0,0,0,0,70.7,0
CCN(CC)S(=O)(=O)c1ccc(N2CCCCC2)c(NC(=O)/C(C#N)=C/c2ccc(OC)cc2)c1,-,-,0,-,-,-
